PubChem BioAssay (Tox21)
Inconclusive results are not listed. The source made the active and inactive calls. The call rests on the fitted dose curve; in most records, active means well fitted cell-killing curve with a large enough effect in the repeat runs; inconclusive means weak or mixed curves, or effect the other way; inactive means no such curve, though single readings can be large or run the other way.

assay: qHTS assay to identify small molecule antagonists of the retinoid-related orphan receptor gamma (ROR-gamma) signaling pathway - cell viability counter screen (AID 1159520); conditions: Tet-on RORgamma CHO cells viability, ATP luminescence, 16 h; series mostly up to 92.4 µM; activity, negative = cytotoxicity: at the top concentration; further: nearly all actives have a fitted effect of over 50% in size
From the text: U.S. Tox21 Program National Center for Advancing Translational Sciences [NCATS] NIH Chemical Genomics Center [NCGC] U.S. Environmental Protection Agency [EPA] National Institutes of Environmental Health Sciences [NIEHS] National Toxicology Program [NTP] U.S. Food and Drug Administration [FDA] Tox21 Assay Overview: Nuclear steroid hormone receptors are involved in many biological processes including inflammatory responses, cell proliferation, and apoptosis. Environmental factors or compounds disrupting these nuclear receptor pathways and gene expression may promote susceptibility to immunotoxicants and autoimmune diseases. One important group of these expression factors are the retinoid-related orphan receptors. To assess compounds that may interfere with the retinoid-related orphan receptor gamma (ROR-gamma) transcription factor, a cell-based luciferase assay was used. The CHO cell-based assay utilizes a TET-inducible ROR expression factor and ROR response element-LUC reporter gene. Reporter gene activity was induced using Doxycycline Hyclate and measured after 16 hr incubation. Tet-on ROR gamma CHO cells were used to screen against the Tox21 10K compound library for cytotoxicity by measuring the viability of the cells based on the quantitation of the ATP.
Tox21 Assay Protocol Summary: Tet-on ROR gamma CHO cells were dispensed at 1,000 cells in 4 uL of culture medium per well into white wall/solid bottom 1536-well plates using a Multidrop Combi (Thermo Scientific, Waltham, MA) dispenser. Following incubation at 37 C and 5% CO2 for 4 hr, 23 nL of compounds dissolved in DMSO, positive controls or DMSO only were transferred by a Pintool station (Kalypsys, San Diego, CA) and after 2 hr incubation at 37 C, one ul of 1 uM (final concentration) of Doxycycline Hyclate was added to all the wells by using a Flying Reagent Dispenser (FRD) (Aurora Discovery, San Diego, CA). After 16 hr incubation at 37 C and 5% CO2, 5 uL of CellTiter-Glo reagent (Promega Corporation, Madison, WI) was added to each assay plate using FRD. After 30 min incubation at room temperature, luminescence was quantified on a ViewLux plate reader (Perkin Elmer, Waltham, MA).
On the % scale 0 is the no-effect control and ±100 the full control effect; potency means the concentration at half of the fitted maximal effect.

SMILES	Potency	activity, negative = cytotoxicity
CCCCCCCCOC(=O)c1cc(O)c(O)c(O)c1	2.43 µM (active)	–
Nc1cccnc1N	–	5.39% (inactive)
C=CC(=O)O[C@H]1C[C@@H]2CC[C@@]1(C)C2(C)C	–	3.64% (inactive)
O=C(O)CN(CCCN(CC(=O)O)CC(=O)O)CC(=O)O	–	3.4% [at 19 µM] (inactive)
CN(C[C@@H](CC[N+]12CCC(C3CCCCC3)(CC1)CC2)c1ccc(Cl)c(Cl)c1)C(=O)c1cc(C(F)(F)F)cc(C(F)(F)F)c1	48.6 µM (active)	–
CCCCCCCCCCCCCCCCC(C(=O)O)C(O)(CC(=O)O)C(=O)O (stereo not given)	–	-6.56% [at 42.5 µM] (inactive)
Cc1ccc2n[nH]nc2c1	–	3.27% (inactive)
Cc1ccc(Cl)c(N)c1Cl	–	-7.13% (inactive)
COc1cc(OC)nc(NC(=O)NS(=O)(=O)Nc2ccccc2C(=O)N(C)C)n1	–	-2.85% (inactive)
CC1(C)[C@H](C(=O)OCc2cccc(Oc3ccccc3)c2)[C@@H]1C=C(Cl)Cl	–	5.45% (inactive)
Cc1ccc2nc(-c3ccc(N)cc3)sc2c1S(=O)(=O)O	–	0.759% [at 42.5 µM] (inactive)
CN1CC[C@H](c2c(O)cc(O)c3c(=O)cc(-c4ccccc4Cl)oc23)[C@H](O)C1	0.237 µM (active)	–
O=[N+]([O-])c1ccc(O)c2ncccc12	23.7 µM (active)	–
O=C1OC(=O)c2cc(-c3ccc4c(c3)C(=O)OC4=O)ccc21	–	7.68% (inactive)
C=C1CC[C@H]2O[C@]2(C)CC[C@@H]2[C@@H]1CC2(C)C	–	-5.73% (inactive)
CN1CCN(C)CC1	–	0.15% (inactive)
N#Cc1ccc(C/C(=N/NC(=O)Nc2ccc(OC(F)(F)F)cc2)c2cccc(C(F)(F)F)c2)cc1	–	-10.4% (inactive)
Nc1ccc(F)c([N+](=O)[O-])c1	–	-4.64% (inactive)
Oc1ccc(Cl)cc1C1CCCC1	–	-8.82% (inactive)
c1ccc2c(c1)-c1ccc3ccc4cccc5cc-2c1c3c45	–	-0.0547% [at 42.5 µM] (inactive)

SMILES	Potency	activity, negative = cytotoxicity
CC1=CC[C@@H](C(C)(C)O)CC1	–	4.29% (inactive)
C[C@H]1O[C@@H](O[C@H]2CC[C@@]3(C)[C@H](CC[C@@H]4[C@@H]3C[C@@H](O)[C@]3(C)[C@@H](C5=CC(=O)OC5)CC[C@]43O)C2)C[C@H](O)[C@@H]1O[C@H]1C[C@H](O)[C@H](O[C@H]2C[C@H](O)[C@H](O[C@@H]3O[C@H](CO)[C@@H](O)[C@H](O)[C@H]3O)[C@@H](C)O2)[C@@H](C)O1	–	-0.287% [at 42.5 µM] (inactive)
O=C(Cl)c1ccc(Cl)cc1Cl	61.1 µM (active)	–
CSc1ccc(O)cc1C	–	-27.2% (inactive)
O=C(NCc1ncc(C(F)(F)F)cc1Cl)c1c(Cl)cccc1Cl	–	-19.3% (inactive)
C1CCSC1	–	0.704% (inactive)
CCn1c2ccccc2c2ccccc21	–	-15.7% (inactive)
[Cl][Sc]([Cl])[Cl]	–	9.62% (inactive)
O=C1CCC(=O)N1	–	2.29% (inactive)
C=C[Si](C)(C)Cl	–	5.94% [at 8.39 µM] (inactive)
C/C=C/C(=O)OCC(C)C	–	7.51% (inactive)
C=COCCCC	–	5.85% (inactive)
C=CC(=O)OCCOC1C2CCC1C1CC=CC12 (stereo not given)	–	1.32% [at 19 µM] (inactive)
Nc1c(Br)cc([N+](=O)[O-])cc1Br	–	-8.41% (inactive)
CC(C)(c1ccc(Oc2ccc(N)cc2)cc1)c1ccc(Oc2ccc(N)cc2)cc1	61.1 µM (active)	–
Cc1c(Cl)c(=O)oc2cc(O)ccc12	–	-10.7% (inactive)
COc1ccc(OC)c(N=Nc2c(O)ccc3ccccc23)c1	30.6 µM (active)	–
Brc1cc(Br)cc(Br)c1	–	1.41% (inactive)
Clc1ccc2c(Cl)ccnc2c1	–	-2.04% (inactive)
CC(C)C(=O)C(C)C	–	1.56% (inactive)
